Each structure is given as a SMILES string. The panel holds about 79,000 compounds, 15% with a hit somewhere; the sample as a whole holds those more often. Values without a mark were called inactive. Calls of active or inactive are those of the source. Cut-off read from the data, not from the text of the source: active = growth inhibition above about 70%; inactive = the rest.

38 molecules from PubChem BioAssay (NCI) can be followed below.

The nature of test [1]: NCI Yeast Anticancer Drug Screen. Data for the rad50 strain (AID 155).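 Note: 0% = growth of vehicle-only cultures of the same strain.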 The following applies: S. cerevisiae rad50 strain growth inhibition; at 50.0 µM; stronger effect = higher value. A digest of the protocol:
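Vehicle-treated cultures provide the reference for the growth inhibition reported for compound-exposed, repair-deficient yeast.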

A short description of test [2]: NCI Yeast Anticancer Drug Screen. Data for the mec2-1 strain (AID 157). The conditions noted are these: S. cerevisiae mec2-1 strain, at 50.0 µM, stronger effect = higher value. A digest of the protocol: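 Strain: mec2-1 (DNA repair/cell cycle alteration). Compound exposure, then growth measured; inhibition expressed relative to vehicle.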
The nature of test [3]: NCI Yeast Anticancer Drug Screen. Data for the sgs1 mgt1 strain (AID 161).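 Note: 0% = growth of cultures given vehicle only.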 The conditions noted are these: S. cerevisiae sgs1 mgt1 strain, at 50.0 µM, stronger effect = higher value. The essentials:
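Mutant yeast exposed to compound; growth scored against vehicle-only wells.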

Test [4] is described as follows: NCI Yeast Anticancer Drug Screen. Data for the cln2 rad14 strain (AID 165).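 Note: 0% = growth equal to vehicle treated cultures.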 The following applies: S. cerevisiae cln2 rad14 strain, at 50.0 µM, stronger effect = higher value. The essentials:
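Compounds are applied to the cln2 rad14 yeast strain, and growth is then compared with that of vehicle-treated cultures to give inhibition.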

Test [5] can be described thus: NCI Yeast Anticancer Drug Screen. Data for the bub3 strain (AID 167). The following applies: S. cerevisiae bub3 mutant strain, at 50.0 µM, stronger effect = higher value. The essentials: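 Mutant yeast screening strain plus compound; vehicle-treated cultures serve as the 0% inhibition reference.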
Test [6] in a line: NCI Yeast Anticancer Drug Screen. Data for the mlh1 rad18 strain (AID 175). The following applies: S. cerevisiae mlh1 rad18 strain growth inhibition; at 50.0 µM; stronger effect = higher value. A digest of the protocol:
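Read-out is yeast growth inhibition, calculated against vehicle-only controls. The compound was applied to a strain engineered with DNA damage repair alterations.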

With `O=C(CN1CCOCC1)CC(O)(C(F)(F)F)C(F)(F)F`, the growth inhibition in test [1] was 0.35%; in test [2], 2.05%; in test [3], -1.65%; in test [4] it was 7.1%; in test [5], 1.85%; in test [6], 72.7% (active).
Regarding `CCOC(=O)C1=C(C(C)=O)C(c2cccc([N+](=O)[O-])c2)C(C(C)=O)=C(C(=O)OCC)N1`, the growth inhibition is -1.8% in test [1]; 4.05% in test [2]; -8.8% in test [3]; -2.8% in test [4]; -13.6% in test [5]; 7.25% in test [6].
For the molecule `Cc1ccc(S(=O)(=O)NC(=O)N(Cc2ccccc2)C(C)(C)C)cc1`, the growth inhibition in test [1] was 3.4%; in test [2], 20.4%; in test [3] it was 16.1%; in test [4], -0.15%; in test [5], 14.2%; in test [6], 16.9%.
On to `OCC1OC(n2c(=S)[nH]c3ccccc32)C(O)C1O` (stereo not drawn), for which the growth inhibition in test [1] was 9.4%; in test [2], -0.9%; in test [3], 5.4%; in test [4], 1.2%; in test [5], 4.4%; in test [6] it was 7.4%.
Regarding `CC(C)c1ccc(N=Nc2ccc(N(C)C)cc2)cc1`, the growth inhibition in test [1] is 4.2%; in test [2], 1.85%; in test [3], -4.55%; in test [4], -17.9%; in test [5], -4.7%; in test [6], -5.65%.
For `O=C(NCCc1c(-c2ccccc2)[nH]c2ccccc12)C1CCCCC1`, the growth inhibition is -10.6% in test [1]; 17.9% in test [2]; 32.6% in test [3]; -6.1% in test [4]; 30.9% in test [5]; -2.3% in test [6].
Regarding `COC1CC(NC(C)=O)C(OC(C)=O)C(CN=[N+]=[N-])O1` (stereo not drawn), the growth inhibition in test [1] is 5.1%; in test [2], 9.3%; in test [3], 8%; in test [4], -11.4%; in test [5], -10.2%; in test [6], 6.4%.
For the molecule `O=c1oc2ccccc2c(O)c1C(c1ccc2c(c1)OCO2)N1CCCC1` (stereo not drawn), the growth inhibition is 7.4% in test [1]; 36.7% in test [2]; 19.9% in test [3]; 15.3% in test [4]; 8.35% in test [5]; 22.9% in test [6].
For the molecule `CC(=O)NC(Cc1c[nH]c2ccccc12)C(=O)O` (stereo not drawn), the growth inhibition is -21.4% in test [1]; -37.8% in test [2]; -30.6% in test [3]; -23.4% in test [4]; -35.8% in test [5]; -5.65% in test [6].
Regarding `O=C(O)/C=C\c1cccc([N+](=O)[O-])c1`, the growth inhibition in test [1] was 11.9%; in test [2] it was -16.4%; in test [3], 7.4%; in test [4], 22.3%; in test [5] it was 27.6%; in test [6] it was -14.8%.
Take `CCOC(=O)NCc1cccc2ccccc12`: the growth inhibition in test [1] is 3.2%; in test [2], -2.7%; in test [3], -10.3%; in test [4] it was -89.4%; in test [5], 10.7%; in test [6], 2.5%.
As for `O=C1C=C(C2OC(CI)C(O)C2O)C(=O)N1` (stereo not drawn), the growth inhibition in test [1] was -0.45%; in test [2], 23.1%; in test [3], 11.5%; in test [4] it was -14.4%; in test [5], 23.2%; in test [6] it was -2.05%.
For `Cc1cc(=O)[nH]c(NNC(C#N)c2ccc([N+](=O)[O-])cc2)n1` (stereo not drawn), the growth inhibition is -18.5% in test [1]; 0.35% in test [2]; -36.1% in test [3]; -8.8% in test [4]; -30.6% in test [5]; -50.9% in test [6].
On to `CCOC(=O)C1=C(Nc2ccccc2)OC/C1=N\NC(=O)Cc1ccccc1`, for which the growth inhibition is -6.75% in test [1]; -23.7% in test [2]; -1.6% in test [3]; 0.85% in test [4]; 10.2% in test [5]; -19.1% in test [6].
Turning to `Cc1cc2ccccc2n1C`, the growth inhibition in test [1] is 4.05%; in test [2], 5.45%; in test [3] it was 39.5%; in test [4], 10.1%; in test [5], 31.9%; in test [6] it was 18.2%.
As for `COc1ccc(N=N/C(=N/NC(=O)c2ccccc2)c2ccc(N(CCC#N)CCC#N)cc2C)cc1`, the growth inhibition in test [1] is -4.35%; in test [2], -13.5%; in test [3], -22.8%; in test [4] it was -7.2%; in test [5], -23.1%; in test [6], -44.5%.
Regarding `CC(=O)CCCO`, the growth inhibition in test [1] is -1.6%; in test [2], -5.75%; in test [3], -0.8%; in test [4] it was -9.4%; in test [5], 19.1%; in test [6] it was -0.9%.
For the molecule `O=[N+]([O-])c1cccc(C2CC(c3ccccc3)=NN2c2ccccc2)c1` (stereo not drawn), the growth inhibition in test [1] is 2.9%; in test [2], -2.05%; in test [3], 0.25%; in test [4], -9.4%; in test [5], 10.4%; in test [6], -7.3%.
For the molecule `CC(=O)Nc1ccc(S(=O)(=O)Nc2c(-c3ccccc3)[nH]c(C)c2C(C)=O)cc1`, the growth inhibition in test [1] was 1.65%; in test [2] it was 7.85%; in test [3], -10.3%; in test [4], -0.65%; in test [5] it was 1.65%; in test [6] it was 13.8%.
With `COc1cc(-c2ccc(N=C=O)c(OC)c2)ccc1N=C=O`, the growth inhibition in test [1] is -4%; in test [2], -27.4%; in test [3], 9.8%; in test [4] it was -5.7%; in test [5] it was 29.9%; in test [6] it was -8.15%.
`CN1c2ccccc2N(C(=O)c2ccccc2)C(CC(=O)O)c2cccn21` (stereo not drawn): the growth inhibition in test [1] was -22.4%; in test [2], -40.5%; in test [3] it was -33.1%; in test [4] it was 23.8%; in test [5], -45%; in test [6] it was -16.3%.
Regarding `O=S1c2ccccc2N=C(c2ccc3ccccc3c2)CC1C1=CC=CCC1` (stereo not drawn), the growth inhibition was -27.4% in test [1]; -33.1% in test [2]; -3.1% in test [3]; -2.65% in test [4]; 3.85% in test [5]; -11.8% in test [6].
Take `Cc1ccc2c(c1)C1(c3ccccc3)Oc3ccc(C)cc3C(c3ccccc3)(O2)O1`: the growth inhibition was 12.2% in test [1]; 5.75% in test [2]; 10.7% in test [3]; 25.3% in test [4]; -4.9% in test [5]; -7.2% in test [6].
`CCOC(=O)COc1cc2c(cc1C(C)c1ccc(OCc3ccccc3)c(OC)c1)OCO2` (stereo not drawn): the growth inhibition in test [1] was -0.95%; in test [2] it was -7.55%; in test [3] it was -9.7%; in test [4] it was 10.6%; in test [5] it was -7.4%; in test [6], -6.3%.
As to `CCC(=O)NCCCCC1CCCC[N+]1(C)C` (stereo not drawn), the growth inhibition in test [1] was -0.65%; in test [2], -11.9%; in test [3], 7.45%; in test [4], -14.4%; in test [5] it was -2%; in test [6] it was -15.8%.
As to `COc1ccc(Nc2nc3c(N)cc(C(F)(F)F)cc3nc2-c2ccccc2)cc1`, the growth inhibition was 10.7% in test [1]; 2.65% in test [2]; -1.7% in test [3]; 25.9% in test [4]; 6.1% in test [5]; 1.4% in test [6].
In the case of `c1ccc(C2=C(c3ccccc3)C2c2ccccc2)cc1`, the growth inhibition in test [1] is 10.8%; in test [2] it was -8.95%; in test [3], -4.5%; in test [4] it was -21.1%; in test [5] it was -2.15%; in test [6], 7.15%.
As for `CN(C(=O)c1ccncc1)c1ccccc1`, the growth inhibition in test [1] was -11.4%; in test [2] it was -33.1%; in test [3], -14.1%; in test [4], 3.85%; in test [5], -31.1%; in test [6], 8.5%.
`O=c1ccc2cc3c(cc2[nH]1)OCO3`: the growth inhibition in test [1] is 2.5%; in test [2], -1.25%; in test [3], -4.2%; in test [4], -39.5%; in test [5], -9.2%; in test [6], 7.05%.
`O=C(Oc1c(Cl)cc(Cl)cc1Cl)c1ccc([N+](=O)[O-])cc1`: the growth inhibition in test [1] is 9.2%; in test [2], 10.8%; in test [3] it was 5.45%; in test [4], -8.65%; in test [5] it was -9.45%; in test [6], -1.15%.
For the molecule `CC(C)(C)NC(NC(C)(C)C)=C(/C=C(/Cl)[N+](=O)[O-])[N+](=O)[O-]`, the growth inhibition in test [1] is -5.5%; in test [2] it was -21.1%; in test [3] it was 0.45%; in test [4], -10.9%; in test [5], 15.9%; in test [6] it was 15.1%.
Take `COc1ccc(C(C)=O)c(O)c1`: the growth inhibition in test [1] is -10.4%; in test [2], -15.2%; in test [3], -10.2%; in test [4] it was -3.7%; in test [5] it was 3.2%; in test [6], 5.2%.
`NC(CSCCSCCSCC(N)C(=O)O)C(=O)O` (stereo not drawn): the growth inhibition in test [1] was -4.45%; in test [2], 0.1%; in test [3], 11.2%; in test [4], -9.05%; in test [5] it was -38.4%; in test [6], -4.5%.
With `Cc1nc(C(N)=S)sc1C(=O)CC(=O)C(=O)Nc1ccc(Br)cc1`, the growth inhibition in test [1] was 2.5%; in test [2], -38.5%; in test [3], -24.4%; in test [4], 1.35%; in test [5] it was -25.8%; in test [6] it was -14.8%.
As to `Cc1nc2nc(NCCCN(C)C)nc(NCCCN(C)C)c2nc1C`, the growth inhibition was 18.8% in test [1]; 1.25% in test [2]; 22.1% in test [3]; 23.6% in test [4]; 21.4% in test [5]; 15.3% in test [6].
Regarding `O=C(/C=C/c1ccco1)c1ccc(NCc2nc3ccccc3[nH]2)cc1`, the growth inhibition in test [1] was 40.2%; in test [2] it was -7%; in test [3] it was 41.5%; in test [4], 33.9%; in test [5] it was 13.8%; in test [6] it was 25.8%.
On to `CC(=O)Nc1ccc(N)cc1-c1ccc(N)cc1`, for which the growth inhibition in test [1] was -2.75%; in test [2], -16.9%; in test [3] it was 1.5%; in test [4] it was 29.1%; in test [5], 5.25%; in test [6], -18%.
As for `O=C(OCC(Br)C(Br)c1ccccc1)c1ccccc1` (stereo not drawn), the growth inhibition is -13.3% in test [1]; -12.6% in test [2]; -2% in test [3]; -1.4% in test [4]; 73.6% (active) in test [5]; -27.6% in test [6].
